From PubChem
Only some compounds are listed: those with a hit (about 21% of all), similar ones and a draw of the others.
IL-1B inflam inh – inflammasome signaling inhibition, IL-1 beta readout; THP-1 LPS/ATP IL-1B secretion, AlphaLISA, 16 h; active compounds read low; activity change, % at 57.5 µM; actives 4.7% (n = 360,000); AID 743279; in the data active = activity change below about -50%; inconclusive = mostly about -30% to -49%; note: % is set by controls: 0 for no effect and ±100 for the full control effect
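Secreted IL-1B measured by AlphaLISA bead assay after 16 h compound exposure of THP-1 cells; compounds (final up to 57.5 uM) added 1 h before LPS (250 ng/mL) and ATP (1.25 mM) stimulation; lower signal means less secretion.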
D3 ag – activates the human D3 dopamine receptor; P35462; D3R DiscoveRx beta-arrestin cells, luminescence, 90 min; max activation, %; actives 0.58% (n = 410,000); AID 652048; in the data active = max activation above about 30%; note: 0% is about no effect
Target sequence (P35462 whole entry, looked up): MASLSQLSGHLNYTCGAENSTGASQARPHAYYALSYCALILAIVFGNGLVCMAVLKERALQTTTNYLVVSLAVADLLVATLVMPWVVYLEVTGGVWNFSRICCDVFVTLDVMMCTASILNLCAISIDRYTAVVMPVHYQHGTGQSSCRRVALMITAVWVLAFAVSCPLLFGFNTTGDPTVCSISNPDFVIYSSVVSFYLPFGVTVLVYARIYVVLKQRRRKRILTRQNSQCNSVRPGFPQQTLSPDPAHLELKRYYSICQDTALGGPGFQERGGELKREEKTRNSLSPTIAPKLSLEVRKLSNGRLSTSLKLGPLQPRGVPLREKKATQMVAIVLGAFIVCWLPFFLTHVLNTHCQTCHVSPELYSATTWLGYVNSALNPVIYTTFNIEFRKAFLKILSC
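Agonist-mode cell screen: cells plated at 1500/well and incubated overnight at 37 °C, then exposed to library compounds for 90 min at 37 °C. Detection reagent was added for 30–60 min at room temperature, and luminescence was read.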
ClpP mod – qHTS Assay for Activators of ClpP. ATP-dependent Clp protease proteolytic subunit (Bacillus subtilis (strain 168)), P80244. purified B. subtilis ClpP, FRET peptide cleavage, 20 min. Potency, µM (titrated, usually from 57.5 µM), for the others: at the highest dose activity change, negative = active. actives 1.9% (n = 340,000). AID 651965, 2013; active = well fitted falling curve with a large enough effect; inconclusive = small, poorly fitted or top-dose-only effect; inactive = no such curve, though single readings can be large or run the other way; note: potency is the fitted concentration of half-maximal effect; the source files actives as falling curves though it sought activators and does not explain the sign; nearly all actives have a fitted effect of over 65% in size
Target sequence (P80244 whole entry, looked up): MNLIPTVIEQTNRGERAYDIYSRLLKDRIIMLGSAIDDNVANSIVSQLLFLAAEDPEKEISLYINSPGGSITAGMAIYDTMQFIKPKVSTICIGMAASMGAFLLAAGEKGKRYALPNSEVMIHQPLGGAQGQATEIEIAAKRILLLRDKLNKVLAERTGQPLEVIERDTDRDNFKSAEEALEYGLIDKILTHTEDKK
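Purified B. subtilis ClpP, 10 microg/mL final in Tris/HCl pH8 with KCl, BSA, glycerol and Tween-20, cleaved an Abz/nitrotyrosine-quenched decapeptide. Fluorescence (ex 320, em 430) was read at 0 and 20 min at room temperature. Delta was normalized to 5.8 microM ADEP and DMSO/no-enzyme controls.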
DT40 TDP1 no CPT – qHTS for Inhibitors of human tyrosyl-DNA phosphodiesterase 1 (TDP1): qHTS in cells in absence of CPT. actives 15% (n = 420,000). Potency, µM (highest dose often 46.2 µM), without a hit: top-dose activity change, negative = growth inhibition, usual class: inhibitors. DT40 Tdp1-/- hTDP1 cells, no CPT, ATP luminescence, 48 h; note: potency is the fitted concentration of half-maximal effect; % is set by controls: 0 for no effect and ±100 for the full control effect; nearly all actives have a fitted effect of over 55% in size
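A cellular qHTS used chicken DT40 cells lacking endogenous Tdp1 but carrying stably transfected human TDP1. Compounds were applied without camptothecin, and cell growth kinetics were judged by ATP-dependent luminescence after ≥48 hr.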
D3 antag – D3 dopamine receptor (human) antagonism; D3R cells, DiscoveRx beta-arrestin luminescence, antagonist mode; active compounds read low; max response, negative = inhibition, %; actives 2.5% (n = 360,000); AID 652054; in the data active = max response below about -50%; inconclusive = no clear call, values can overlap the other calls; note: % is set by controls: 0 for no effect and ±100 for the full control effect
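Cells expressing the human receptor were seeded at 1500 cells/well, incubated overnight at 37 degrees C in 5% CO2, then exposed to library compounds with dopamine controls for 90 minutes at 37 degrees C before luminescent detection.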
TDP1 cell CPT – growth inhibition of DT40 Tdp1-/-;hTDP1 cells with camptothecin (screen for TDP1 inhibitors); Potency, µM (titrated, usually from 46.2 µM), inactives show at the highest dose activity change, negative = growth inhibition, hits mostly inhibitors; AID 686979; actives 12% (n = 420,000); chicken DT40 Tdp1-/-;hTDP1 cells + 20 nM CPT, ATP luminescence, 48 h; note: potency is the fitted concentration of half-maximal effect; % is set by controls: 0 for no effect and ±100 for the full control effect; nearly all actives have a fitted effect of over 55% in size
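Chicken DT40 Tdp1-/- cells complemented with human TDP1, 400 cells/well, exposed to compounds plus 20 nM camptothecin for at least 48 h at 37 C; viability read as ATP content by CellTiter-Glo luminescence.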
Numbers without * were called inactive; ? = inconclusive; . = no result given; [ ] = another dose, or the depositor's remark. Unless noted, calls come from the whole dose curve; as a rule, active = well fitted inhibition curve with a large enough effect; inconclusive = small, poorly fitted or top-dose-only effect; inactive = flat fitted curve, though single readings scatter.

SMILES	IL-1B inflam inh	D3 ag	ClpP mod	DT40 TDP1 no CPT	D3 antag	TDP1 cell CPT
c1ccc(-c2cccc(N3CC4(CCNCC4)C3)c2)cc1	.	.	.	9.2µM*	.	9.2µM*
O=C(CC(c1ccco1)C1CCCCC1=O)c1ccccc1 (stereo not given)	-0.3	2.9	-0.9%	?	-13.1	?
Cc1ccc(NC(=O)c2c(C)nc3sc(C(=O)Nc4ccc(F)cc4)c(N)c3c2-c2ccc(C)o2)c(C)c1	.	12.9	1.2%	18.4µM*	.	?
CC(=O)NCc1ccc(-c2csc(-c3cccs3)n2)cc1	?	-1.6	.	?	5.0	-28.6%
COc1ccc(C)cc1Nc1n[n+](-c2ccccc2)c(-c2ccc(NC(C)=O)cc2)s1	-12.0	20.9	1.5%	-26.9%	-3.6	?
COc1ccc2cc(CNCc3ccccc3C(F)(F)F)c(N3CCCC(CO)C3)nc2c1 (stereo not given)	.	.	.	-28.9%	.	-12.1%[9.04 µM]
Cc1csc(=O)n1CC(=O)Nc1nc2ccccc2s1	-0.5	-3.7	-1.9%	-8.5%	11.8	-9.6%
C[n+]1c2n(c3ccccc31)N=C(c1ccc(Cl)cc1)CS2	-74.3*	-0.8	1.6%	0.92µM*	-17.0	1.16µM*
CCC1CCCCN1S(=O)(=O)c1ccccc1[N+](=O)[O-] (stereo not given)	2.0	0.5	.	23.1µM*	-3.1	20.6µM*
O=C(Oc1cccc2cccnc12)c1ccc(N2C(=O)C3C4CCC(C4)C3C2=O)cc1 (stereo not given)	-95.3*	-13.9	-2.2%	1.03µM*	?	0.517µM*
CSc1ccc(/C=C2\C=Cc3ccccc32)cc1	.	.	0.2%	?	.	4.8%
COc1cccc(CNC(=O)CCC2CCCN(C(=O)c3ccc(C)nc3)C2)c1 (stereo not given)	0.7	12.3	.	-2.5%	8.6	-5.6%
CC(C)NC(=O)N1CC[C@@]2(CCCN(S(C)(=O)=O)C2)C1	.	.	.	3.7%	.	7.3%
CCCCS(=O)(=O)Nc1ccc2cn[nH]c2c1	27.1	-0.6	.	-12.1%	0.9	3.4%
COc1ccc(Cn2c(=O)n(-c3ccc(OC)cc3)c(=O)c3c2c2cc(OC)ccc2n3C)cc1	.	5.7	4.4%	-27.3%	.	-16.5%
COc1ccc(-n2c(/C=C/c3cccc4ccccc34)nc3ccccc3c2=O)cc1OC	.	3.5	-2.1%	14.6µM*	.	?
COC(=O)[C@@]12C[C@@H](CC(=O)N3CCCCC3)C(=O)N(Cc3ccco3)C1=CCC(C)(C)C2	-1.5	-7.5	0.5%	?	-13.5	23.1µM*
CCCCC(=O)NCCNC(=O)c1cc(OCC(F)(F)F)ccc1OCC(F)(F)F	8.3	3.5	6.9%	3.3%	-0.8	-9.1%
O=C(CSCc1c(Cl)cccc1Cl)Nc1ccc2c(c1)OCCO2	11.9	-1.6	15.8µM*	?	-0.8	-23.1%
COC(=O)c1scc(-c2ccc(C)cc2)c1S(=O)(=O)Nc1cc(Cl)ccc1C	.	-10.1	-5.0%	?	.	?
Cc1ccc(-n2nnnc2SCC(=O)NCC2(N3CCOCC3)CCCCC2)c(C)c1	-12.5	8.2	0.7%	16.4µM*	4.5	?
CCCN(Cc1cc2cc(OC)ccc2[nH]c1=O)C(=O)c1ccncc1	47.6	5.9	31.6µM*	16.4µM*	46.8	?
Cc1ccc2nc(-c3cccc(Br)c3)c(Cc3ccccc3)n2c1	-0.6	-9.9	?	?	0.0	25.9µM*
COc1ccc(-c2nc3ccccc3s2)cc1NC(=O)c1ccc(C#N)cc1F	.	-6.0	-12.0%	.	.	.
COc1cccc2c1cc1c(=O)n(CC(=O)NC3CCCCC3)nc(C)n12	-1.8	4.4	31.6µM*	-2.1%	-18.7	-9.9%
SMILES	IL-1B inflam inh	D3 ag	ClpP mod	DT40 TDP1 no CPT	D3 antag	TDP1 cell CPT
O=C(Nc1nnc(-c2ccc(F)cc2)o1)c1ccc(S(=O)(=O)N2CCOCC2)cc1	64.1	0.6	-1.0%	2.91µM*	18.9	3.26µM*
COc1ccc(/C=N/NC(=O)CCn2c3ccccc3c3ccccc32)cc1O	-6.3	2.2	-1.5%	1.64µM*	-6.4	1.46µM*
COc1ccc2c(c1)Cc1sc(NC(=O)c3ccccc3C)nc1-2	.	-7.5	8.8%	?	.	-26.6%
ClCc1csc(-c2ccc(Cl)cc2)n1	?	-0.9	-2.4%	14.6µM*	-4.6	13µM*
CCn1c(SCC(=O)N2CCCc3ccccc32)nc2c(c1=O)SC(C)C2 (stereo not given)	13.9	0.1	0.0%	?	-5.8	16.4µM*
CCOC(=O)C1CCN(S(=O)(=O)c2ccc(-c3cc(C(F)(F)F)n(C)n3)s2)CC1	28.4	1.0	-14.4%	-3.6%	-7.5	4.6%
CSc1nnc2c3ccccc3c3ccccc3c2n1	29.6	1.8	1.4%	18.4µM*	8.1	14.6µM*
CNC(=O)N(O)C1N(/N=C/c2ccccc2OC)C(=S)SC1(C)C (stereo not given)	22.0	-12.7	0.4%	0.3%	-5.6	22.9%
COc1cc(NC(=O)C2CC(c3ccccc3Cl)=NO2)cc(OC)c1OC (stereo not given)	-11.3	4.7	2.8%	23.1µM*	21.2	16.4µM*
O=C1/C(=C/c2ccsc2)N2CCC1CC2	-21.1	-3.3	.	-10.5%	-23.9	10.6%
C/C(=C\C(=O)c1ccc(Cl)cc1)Nc1ccc(Br)cc1	-50.3*	0.5	-0.4%	-28.2%	16.0	-3.3%
C/C(=N\NC(=O)C(=O)Nc1cccc(Cl)c1C)c1ccncc1	1.5	3.2	-3.6%	14.6µM*	27.5	20.6µM*
CCC1(c2ccccc2)C(=O)N(C(=O)OC(C)(C)C)N1C(=O)OC(C)(C)C (stereo not given)	?	14.0	1.0%	3.9%	9.5	4.2%
CN(C)c1ccc(CNC(=O)CCS(=O)(=O)c2ccc3c(c2)n(C)c(=O)c(=O)n3C)cc1	-0.2	-2.2	-4.5%	-2.5%	12.4	-10.1%
O=C(Nc1ccccc1)OCCN1CCOCC1	4.3	8.0	-3.1%	-7.3%	-1.4	-20.5%
CC[C@H](C)[C@H](NC(=O)c1ccccc1)C(=O)Nc1ccc(S(=O)(=O)Nc2cc(C)nc(C)n2)cc1	-2.0	2.6	0.8%	-23.6%	-9.4	-4.8%
